Screening results: PubChem BioAssay, University of Kansas High Throughput Screening Laboratory
Pf apPOL block = Pf-apPOL DNA polymerase inhibition; 0.25% of 210,000 active; inhibition, % at 10 µM; Recombinant Pf-apPOL, molecular beacon fluorescence, 1.5 h
mHTT-CaM PPI inh = disrupts binding of mutant huntingtin to calmodulin | P42858 | AlphaScreen His-mHTT/GST-CaM binding, luminescence | inhibition, % at 15 µM | 3.6% of 190,000 active | AID 1671202;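 note: 0% = both proteins with DMSO and 100% = one protein alone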
Numbers without * were called inactive; . = no result given. In the library only some 3.6% were active in any assay of this set; here they are far more common. Cut-off read from the data, not from the text of the source: active = inhibition above about 50%; inactive = the rest.

SMILES | Pf apPOL block | mHTT-CaM PPI inh
CN(C)c1ccc(CNC(=O)C2CCN(c3nnc(-c4ccccc4)o3)CC2)cc1 | 1.6 | 2.4
Cc1cccc(C2=NN(C(=O)CN3CCOCC3)C(c3ccc(Cl)cc3)C2)c1 (stereo not drawn) | -2.3 | 79.2*
Cc1nn(-c2ccccc2)c2c1C(=O)CC(c1cccs1)C2 (stereo not drawn) | -2.6 | -6.8
O=C(C1CCN(c2nnc(-c3ccccc3)o2)CC1)N1CCC(Cc2ccccc2)CC1 | -7.1 | 69.7*
COc1ccc(CC(=O)N2CCN(c3cccc(Cl)c3)CC2)cc1OC | 2.1 | 55.4*
COc1ccc(N=C2NC(=O)S/C2=C\c2ccc(N(C)C)cc2)cc1 | -49.4 | 17.0
COc1cccc(N2C=C(C#N)S(=O)(=O)c3ccc(F)cc32)c1 | -0.6 | -8.5
COc1ccc(-c2csc(Nc3cccc(O)c3)n2)cc1OC | 2.8 | 67.5*
CC(C)c1cccc(C(C)C)c1NC(=O)c1ccc(Cl)cc1 | -1.9 | -5.2
CC1C(=O)N(Cc2cn(CC3CCCCC3)nn2)CCS(=O)(=O)N1Cc1ccc(-c2ccc(F)cc2)cc1 (stereo not drawn) | 4.9 | 58.5*
N=c1sc2ccccc2n1-c1ccccc1 | -12.7 | .
CC(C)c1ccc(NC(=O)C(=O)NCc2ccccn2)cc1 | 1.8 | 1.9
Cc1ccc(C2=NN(C(=O)CN3CCOCC3)C(c3ccccc3C)C2)cc1C (stereo not drawn) | -1.1 | 50.6*
NS(=O)(=O)c1cccc(NC(=O)COc2ccccc2)c1 | -2.3 | -0.6
COCC(=O)Nc1ccc(Nc2ccc(-n3cccn3)nn2)cc1 | -1.5 | 99.2*
Cc1ccc(-c2csc(Nc3ccc(Oc4ccccc4)cc3)n2)cc1 | -3.2 | 68.1*
CCCN(CCC)C(=O)CSc1nc2n[nH]c(C)c2c(=N)n1-c1ccc(OCC)cc1 | -5.1 | 21.0
O=C(CCn1ccn2nc(-c3ccccc3)cc2c1=O)NCc1ccccc1 | -6.5 | -0.3
N=c1c(C(=O)NCc2ccco2)cc2c(=O)n3ccccc3nc2n1Cc1cccnc1 | -2.8 | 14.0
CN(c1cc2c(c3c1ccn3C)C1CCC2C1)C1CCCCC1 (stereo not drawn) | -3.2 | 70.3*
CC(NC(=O)C1CCN(c2cnn(C)c(=O)c2)CC1)c1ccc(F)cc1 (stereo not drawn) | -0.2 | -4.0
Cc1ccc(C)c(S(=O)(=O)N2CCN(C)CC2)c1 | 1.4 | -2.8
Cc1cc(C2CCCN2C(=O)NC(C)C)on1 (stereo not drawn) | -0.4 | -6.1
O=C(Nc1ccccc1Cl)c1ncn[nH]1 | -3.2 | 25.5
COc1ccccc1C1CC(c2ccc(Br)cc2)=NN1C(=O)c1ccncc1 (stereo not drawn) | -4.7 | 18.0
SMILES | Pf apPOL block | mHTT-CaM PPI inh
COc1ccc(C2=N/C(=C\c3ccc(C(C)(C)C)cc3)C(=O)O2)cc1[N+](=O)[O-] | 1.8 | 4.0
N#CC1=C(S)NC(O)(c2ccccc2)C([n+]2ccc3ccccc3c2)C1c1cccc(F)c1 (stereo not drawn) | -6.4 | 69.0*
CC(=O)Nc1ccc(S(=O)(=O)N2CCN(c3ccccc3[N+](=O)[O-])CC2)cc1 | -6.6 | 20.7
Cc1cc(C)cc(C(=O)N2CCCN(Cc3nc4ccccc4o3)CC2)c1 | 3.2 | 34.5
CCOc1cc(/C=C2\NC(=O)NC2=O)cc(Cl)c1OCc1ccccc1F | -2.0 | 68.0*
CCOC(=O)N1CCN(C(c2ccc(SC)cc2)c2c(O)cc(C)n(CC)c2=O)CC1 (stereo not drawn) | 10.9 | 69.2*
COc1ccc(-c2[nH]ncc2-c2ccc(F)cc2)c(O)c1 | -6.2 | 38.7
CN(C)c1ccc2c(c1)OC(N)=C(C#N)C2c1ccc(F)c(Br)c1 (stereo not drawn) | -4.3 | 83.4*
CCOc1ccc(C2=Nn3c(nnc3-c3ccc4c(c3)OCO4)SC2)cc1Cl | -3.4 | 1.0
COc1ccc(C2C3CSCC=C3C(C#N)=C(N)C2(C#N)C#N)cc1 (stereo not drawn) | . | 6.0
Cc1cccc(C(=O)N2CCN(C)CC2)c1 | 0.6 | -0.2
O=C1CC[C@@H](O)CCN1CC[C@H](Sc1ccccc1)c1ccccc1 | -4.3 | 13.6
CCc1ccc(S(=O)(=O)N=C2C=CC(=O)C=C2)cc1 | -2.3 | 48.0
Cc1ccc2nc(C(=O)NCc3cccs3)cn2c1 | -0.6 | -5.1
CCc1ccc(N(CC(=O)N2CCN(c3ccccc3)CC2)S(=O)(=O)c2ccccc2)cc1 | 2.8 | 53.5*
O=C1CC[C@@H](OCc2ccccc2)CCN1CC[C@H](Sc1ccccc1)c1ccccc1 | -0.7 | 59.4*
CCOc1ccc(N/C=C/C(=O)c2cccs2)c([N+](=O)[O-])c1 | -5.0 | 37.6
COc1cccc(/C=C2\N=C(c3cccc(Br)c3)OC2=O)c1 | -5.0 | 5.0
O=c1oc2ccccc2cc1-c1cccc(N=Cc2ccccc2O)c1 | -3.2 | 6.0
O=[N+]([O-])c1cc(C(F)(F)F)ccc1Sc1ccccc1 | -4.4 | 55.0*
O=C(O)CSc1cccc2cccnc12 | -1.1 | 10.6
Cc1ccc2[nH]cc(CCN3CC(C(=O)Nc4ccc(Cl)cc4)CC3=O)c2c1 (stereo not drawn) | -0.3 | 22.1
O=C(Nc1c2c(nn1-c1cccc(Cl)c1)CSC2)c1cccs1 | -4.9 | 32.0
Cc1ccccc1CS(=O)(=O)CCC(=O)NCCN1CCCCC1C (stereo not drawn) | -13.0 | 1.0
CCc1cccc(CC)c1NC(=O)c1cccc(Br)c1 | -10.0 | -8.9
SMILES | Pf apPOL block | mHTT-CaM PPI inh
COc1ccc(C(=O)Nc2ccc(N3CCCC3)cc2)cc1OC | -9.2 | 6.9
COc1cc(OC)c(NC(=O)CC2SC(=N)NC2=O)cc1Cl (stereo not drawn) | -3.7 | .
CC1CCN(C(=O)CSc2cn(Cc3ccc(Cl)cc3)c3ccccc23)CC1 | -3.6 | 91.0*
Cc1nnc(NC(=O)CSc2nc3c(cnn3CCO)c(=O)[nH]2)s1 | 3.4 | -3.2
CCC1=NN(C(=O)Cc2ccc(OC)cc2)C(O)(C(F)(F)F)C1 (stereo not drawn) | 2.4 | -9.0
O=C(CSc1ccc(-c2ccc3c(c2)OCO3)nn1)NCc1cccs1 | -0.6 | -9.2
CCOc1cc(/C=C2\SC(=N)NC2=O)ccc1OCc1ccc(F)cc1 | -4.0 | 60.0*
O=Cc1cn[nH]c1-c1ccccc1 | -4.1 | -5.6
Cc1ccccc1NC(=O)CCC(=O)N1CCCn2nc(-c3cccn3C)cc21 | -1.5 | 31.1
Cc1ccc(CNC(=O)C2(C)CCCN(C(=O)C(C)(C)C)C2)cc1 (stereo not drawn) | -0.1 | 0.6
Cc1ccnc(NS(=O)(=O)c2ccc(NC(=O)CSc3nc(C)cc(=O)[nH]3)cc2)n1 | -1.7 | -3.0
CCC(=O)NC(c1ccccc1OC)c1cc(Cl)c2cccnc2c1O (stereo not drawn) | 2.4 | 87.0*
COc1ccc(C)cc1C1=C/C(=C\c2ccc(C)o2)C(=O)O1 | 2.8 | 61.0*
O=C1CS(=O)(=O)C(c2ccc(Cl)cc2Cl)N1c1ccc(Cl)cn1 (stereo not drawn) | 1.2 | 0.0
O=C(C1CCC1)N1CCCC(c2ccnc(Nc3ccccc3)n2)C1 (stereo not drawn) | -2.5 | 24.2
CCCC(=O)Nc1nc2n(n1)C(c1ccccc1)C=C(c1ccccc1)N2 (stereo not drawn) | 1.4 | 44.0
